The values that follow come from PubChem BioAssay (NCI).

Holding throughout (test): NCI-60 one-dose screen, 48 h (100 = growth as untreated, 0 = no growth, -100 = all killed)
Holding throughout (conditions): 10 µM

Assay [1] relates to HCT-15 colon.
The test system of assay [2] is HT29 colon.
Assay [3] relates to SNB-75 CNS.
The subject of assay [4] is SNB-19 CNS.
Assay [5] concerns U251 CNS.
Assay [6] concerns PC-3 prostate.
Assay [7] relates to SK-MEL-5 melanoma.
Assay [8] relates to UACC-62 melanoma.
Assay [9] has as its system LOX IMVI melanoma.
Assay [10] deals with SK-MEL-2 melanoma.
The subject of assay [11] is EKVX NSCLC.
The subject of assay [12] is SN12C renal.
Assay [13] relates to UO-31 renal.
The subject of assay [14] is TK-10 renal.
The test system of assay [15] is ACHN renal.
Assay [16] relates to CAKI-1 renal.
For assay [17], the system named is A498 renal.
The test system of assay [18] is CCRF-CEM leukemia.
Assay [19] has as its system MOLT-4 leukemia.
For assay [20], the system named is SK-MEL-28 melanoma.

SMILES strings stand for the structures. About 83,000 compounds went through this panel and 20% of them were active in at least one assay; those are over-represented in the sample as a whole.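 Results are percent growth after 48 hours of single-concentration exposure. 100 means growth as in untreated cells, lower positive values show inhibition; negative values down to -100 show cell death.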 Values without a mark were called inactive. The source made the active and inactive calls. The calls were made as follows: active = growth percent below 10; inactive = the rest.

As to `NS(=O)(=O)c1ccc(NC(=O)CSc2ccc(-c3ccccc3)nn2)c(Br)c1`, the growth in assay [1] was 86.7%; in assay [2] it was 99.2%; in assay [3], 14.2%; in [4], 42.9%; in [5] it was 17.8%; in assay [6], 51.9%. For the same molecule, the growth in assay [7] was 85.7%; in assay [8] it was 59.2%; in assay [9], 42.6%; in assay [10], 95.8%; in [11] it was 70.1%; in assay [12], 57.4%. Moreover, the growth in assay [13] is 75.1%; in assay [14] it was 118%; in assay [15], 54.2%; in assay [16] it was 84.5%; in assay [17], 120%; in assay [18], 89.9%. Moreover, the growth in assay [19] was 95.6%.
Take `Nc1nc(-c2ccccc2)cc(-c2cc3ccccc3nc2Cl)n1`: the growth in [1] was 55.9%; in [2], 102%; in assay [3], 71.4%; in [4] it was 73.4%; in [5], 63.4%; in assay [6], 76.9%. For the same molecule, the growth was 92.9% in assay [7]; 83.3% in assay [8]; 45% in assay [9]; 97.1% in [10]; 80.1% in assay [11]; 83% in assay [12]. For the same molecule, the growth in assay [14] is 111%; in assay [15], 89.1%; in assay [16], 80.1%; in assay [17], 108%; in assay [18], 1.2% (active); in assay [19] it was 59.2%.
Consider `COc1ccc(C2NC(=S)NC(C)=C2C(=O)OC(C)C)cc1OC` (centres undefined), for which the growth in assay [1] was 105%; in [2], 115%; in [3], 94.9%; in [4], 98.9%; in assay [5] it was 102%; in assay [6], 96%. Besides, the growth in assay [7] is 98.9%; in assay [8] it was 90.5%; in assay [20], 109%; in assay [10], 114%; in [11], 97.9%; in [12] it was 101%. Further, the growth in assay [13] is 83.5%; in assay [14] it was 106%; in assay [15], 107%; in assay [16], 97.4%; in assay [17] it was 114%; in [18], 95.9%. In assay [19], the growth is 102%.
With `COc1ccc2c3nc4cc(C)c(C)cc4nc3n(CCN(C)C)c2c1`, the growth in [1] was 1.95% (active); in assay [2] it was 31.4%; in assay [3] it was 21.5%; in assay [4], 9.9% (active); in [5], -73.1% (active); in [6], 21.2%. Further, the growth is -80.7% (active) in [7]; 3.37% (active) in [8]; -63.9% (active) in assay [20]; -4.58% (active) in [10]; 12.6% in [11]; -15.6% (active) in [12]. The growth in assay [13] is -67.2% (active); in [14], 15.6%; in [15], -64% (active); in [16], -67.5% (active); in assay [17] it was 65.4%; in assay [18], 20.1%. Besides, the growth in assay [19] is 4.84% (active).
For the molecule `O=c1[nH][nH]c(Nc2ccccc2)c1N=Nc1ccc(F)cc1`, the growth in [1] was 70.1%; in [2], 107%; in assay [3], 59.4%; in assay [4] it was 95.3%; in [5], 99.9%; in assay [6] it was 95.5%. Also, the growth in assay [7] is 96.6%; in [8] it was 92.1%; in [20] it was 108%; in [10] it was 94.1%; in assay [11], 72.1%; in assay [12], 79.6%. Moreover, the growth was 66.2% in [13]; 94.5% in [14]; 86.2% in [15]; 59.3% in [16]; 110% in [17]; 93.9% in assay [18].
As to `CC1=C(c2cc(-c3ccc(Cl)cc3)c(C#N)c(N)n2)C(c2ccccc2)NC(=S)N1` (centres undefined), the growth is 10.9% in assay [1]; 24.7% in assay [2]; 36.5% in [3]; 75.4% in assay [4]; 38.8% in assay [5]; 49.8% in assay [6]. Also, the growth in [7] is 58.1%; in assay [8] it was 62.7%; in [9], -49.2% (active); in assay [10] it was 98.6%; in assay [12], 62.2%; in [13], 63.5%. In addition, the growth in assay [14] was 114%; in [15] it was 19.6%; in [16], 72.3%; in assay [17], 137%; in [18], 7.65% (active); in assay [19] it was 6.11% (active).
As to `O=c1[nH]c2ccccc2cc1CSc1ccc(Nc2nccc(-c3ccc4ccccc4c3)n2)cc1`, the growth was 30.6% in assay [1]; 49.9% in [2]; 111% in assay [3]; 71.2% in [4]; 20% in assay [5]; 1.09% (active) in [6]. The growth was 77% in assay [7]; 95.7% in [8]; 3.77% (active) in assay [9]; 96.5% in assay [10]; 68.1% in [11]; 54.1% in [12]. Besides, the growth in assay [13] was 93.7%; in assay [14] it was 78.8%; in [15], 79.5%; in assay [16], 72.6%; in assay [17], 82%; in assay [18] it was 79.9%. Moreover, the growth in assay [19] is 75.1%.
`O=C(NO)c1ccc(CNc2nc(-c3ccccc3)c3ccccc3n2)cc1`: the growth in assay [1] was -6.55% (active); in assay [2] it was 4.73% (active); in [3] it was 29%; in [4], -8.9% (active); in assay [5], -37.7% (active); in assay [6], 16.7%. Moreover, the growth was -87.8% (active) in [7]; -87.2% (active) in assay [8]; -2.7% (active) in assay [20]; -20.4% (active) in assay [10]; 15.6% in [11]; -0.363% (active) in assay [12]. In addition, the growth in assay [13] was -18.8% (active); in assay [14], -17.2% (active); in assay [15], -74.2% (active); in assay [16], -4.81% (active); in [17], -42.4% (active); in assay [18], 15%. For the same molecule, in assay [19], the growth is 12.3%.
